Assay [1] in a line: rapamycin-like changes in RPL19A-GFP expression – cell-based, S. cerevisiae, multiplex flow cytometry, primary screen (AID 1862; in the data active = percent of DMSO control GFP below about 86%;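 note: lower values mimic rapamycin by blocking the RPL19A rise seen in DMSO cells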). Particulars: S. cerevisiae RPL19A-GFP strain, flow cytometry fluorescence, 3 h; at 10 µM; stronger effect = lower value. (In general: Flow cytometry measures light scatter and fluorescence of single cells or particles in a stream.)
A short description of assay [2]: TOR pathway GLN3 branch reporter MEP2-GFP changes – S. cerevisiae, multiplex flow cytometry, primary screen (AID 1867;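 active = GFP response, as percent of the DMSO control, above the screen-wide mean plus 3 SD, about 139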;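 note: median GFP channel fluorescence of barcode-gated MEP2-GFP cells measured by flow cytometry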). The note with it: S. cerevisiae MEP2-GFP strain, 3 h, at 10 µM, stronger effect = higher value.
A short description of assay [3]: TOR pathway RTG branch CIT2 reporter changes – S. cerevisiae, GFP fusion, multiplex flow cytometry, primary screen (AID 1870;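 active = percent response above a set limit, the screen-wide mean plus 3 SD, cut at about 130% in these data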;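 note: barcoded CIT2-GFP strain pooled with four other GFP strains with rapamycin as positive control; median GFP fluorescence per well over plate mean of DMSO wells so 100% = DMSO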). Particulars: S. cerevisiae CIT2-GFP expression, 3 h, at 10 µM, stronger effect = higher value.
A short description of assay [4]: TOR pathway LAP4-GFP level changes – S. cerevisiae, multiplex flow cytometry, primary screen (AID 1873;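 active = GFP signal, as percent of the solvent control, above the screen mean plus 3 SD, about 149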). The note with it: S. cerevisiae LAP4-GFP expression, 3 h, at 10 µM, stronger effect = higher value.
Assay [5] in a line: reduced mouse 2C T cell binding to pMHC/ICAM-1 vesicles – MLPCN validation set, flow cytometry, LFA-1/ICAM-1 modulator project, pilot screen (AID 2523;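 active = response below a set limit, under 55% cells CD8-positive and vesicle-bound, and CD8 cells' 90th-percentile brightness under 279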;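 for vesicle binding response: mean PE anti-B7-1 fluorescence of CD8+ cells relative to row control; 100% = QL9-loaded vesicles with DMSO vehicle in the same plate row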). Particulars: 2C mouse CD8+ T cells, at 7 µM, stronger effect = lower value; double positive events: measured here: CD8+/vesicle+ event percentage.
Assay [6] concerns the target Integrin beta-1 (Homo sapiens) + Integrin alpha-4 (Homo sapiens) (UniProt P13612+P05556). Briefly: alpha4beta1 integrin LIBS antibody binding reduction – U937 cells, HUTS-21 mAb, flow cytometry, validation set, VLA-4 allosteric modulator project, pilot screen (AID 2674;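 active = inhibition above 50%, about 3 SD of the validation set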;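 note: antibody binding induced by the VLA-4 ligand LDV present at three times its Kd; 0% = LDV ligand with antibody and no compound and 100% = antibody without LDV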). Particulars: HUTS-21 LIBS mAb binding, at 6.7 µM, stronger effect = higher value.
Assay [7] is described as follows: calorie-restriction mimetic ROS inhibitors, yeast – validation compound set, pilot screen (AID 2706;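 active = superoxide response below 65% of plate, a cut near 3 SD across the whole screen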;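 note: yeast exposed to compound for one week at 30 degrees C before staining; 100% = mean of all compound wells on the same plate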). The note with it: S. cerevisiae aging, superoxide DHE fluorescence; at 10 µM; stronger effect = lower value.
Assay [8] deals with Beta-adrenergic receptor kinase 1 (Homo sapiens) (UniProt P25098). Description: GRK2 binders displacing RNA aptamer, biochemical, validation, human GRK2, bead flow cytometry (AID 488806;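 active = aptamer binding inhibition above 30%, about 3 SD of noise from non-fluorescent compounds; inactive = inhibition at or below 30%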). The note with it: bead-bound GRK2, FAM-aptamer displacement, at 10 µM, stronger effect = higher value.
A short description of assay [9]: cytosolic pH regulators acting via V-ATPase – S. cerevisiae, pHLuorin, HTS validation (AID 504600; in the data active = response above about 15%;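 note: plate controls were DMSO for no effect and reference compound for full effect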). The note with it: V-ATPase proton transport, at 10 µM, stronger effect = higher value.
Assay [10] relates to anti-desmoglein-3 scFv antibody binding to human DSG3. Briefly: blockers of pathogenic pemphigus antibody–desmoglein-3 binding – biochemical, validation compound set, bead-based, flow cytometry, pilot screen (AID 588368;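 active = binding below the plate cutoff, the plate median minus 3 SD, with a reading above zero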;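 note: signal is the median channel fluorescence of bead-bound GFP antibody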). Particulars: Protein G beads, DSG3-Fc, scFv-GFP binding, at 10 µM, stronger effect = lower value.
The test system of assay [11] is Botulinum neurotoxin type F light chain protease (Clostridium botulinum). Briefly: Clostridium botulinum type F light chain protease inhibitors, microsphere substrate cleavage, validation (AID 588459). The note with it: multiplex microsphere protease substrate cleavage assay, flow cytometry; at 10 µM; stronger effect = higher value.
The target of assay [12] is Botulinum neurotoxin type A (Clostridium botulinum) (UniProt P0DPI0). Description: BoNT/A light chain protease inhibitors, biochemical, multiplex microsphere flow cytometry, validation set (AID 588460). The note with it: at 10 µM, stronger effect = higher value.
Assay [13] addresses Lethal factor (Bacillus anthracis) (UniProt P15917). Briefly: Bacillus anthracis lethal factor inhibition, microsphere flow cytometry protease assay, validation at 10 µM (AID 588461). The note with it: multiplex microsphere protease cleavage assay, stronger effect = higher value.
Assay [14] in a line: Nile Red efflux blockade in pump-expressing yeast – validation compound set, multiplex, phenotypic, pilot screen (AID 588506;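 active = efflux inhibition above 0.42, the validation set average plus 4 SD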;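 note: Nile Red retained in cells so higher fluorescence means more efflux inhibition; 0 = negative control wells and 1 = enniatin B 25 µM full block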). The note with it: S. cerevisiae pump-expressing triplex, Nile Red efflux flow cytometry; at 10 µM; stronger effect = higher value.
Assay [15] addresses ATP-binding cassette sub-family B member 6 (Homo sapiens) (UniProt Q9NP58). Briefly: blockers of ABCB6-driven porphyrin uptake – K562-ABCB6 cells, flow cytometry, validation set, pilot screen (AID 588550;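 active = inhibition above the screen-wide mean plus 3 SD, about 51%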;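 note: 0% = DMSO wells and 100% = benzethonium chloride 70 µM positive control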). Particulars: K562-ABCB6 porphyrin accumulation, 1 h, at 10 µM, stronger effect = higher value.
Assay [16] in a line: AML differentiation inducers, ER-HoxA9 marrow cells – cell-based, GFP/MAC1 double positive, flow cytometry, validation set, primary screen (AID 588685;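 active = differentiation response of at least 50%, scaled between solvent and reference control, from cells with both markers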;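 note: compound exposure lasts four days before antibody staining and flow analysis; 0% = DMSO wells and 100% = 5 µM fulvestrant positive control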). Particulars: stronger effect = higher value.
Assay [17] concerns the target AP-2 complex subunit beta (Homo sapiens) (UniProt P63010). Briefly: beta-arrestin/AP2 interaction blockers – biochemical, validation set, GST-AP2 beads, flow cytometry, pilot screen (AID 504541;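 active = inhibition above 54%, about 3 SD of non-fluorescent compounds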;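 note: AP2 carries R879A mutation and is captured from E. coli lysate; bead-bound FITC arrestin peptide fluorescence measuring arrestin peptide binding to AP2; 0% = DMSO wells and 100% = excess unlabeled arrestin peptide control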). Particulars: FITC arrestin peptide, at 10 µM, stronger effect = higher value.

Each structure is given as a SMILES string. Inconclusive results are not listed. Active and inactive are the calls of the source. Unless noted, the rule behind the calls is not given here.

As a reminder, the inhibition is the relative decrease from the control value, in per cent.

Sequence of AP-2 complex subunit beta (Homo sapiens) (P63010 whole entry, looked up, one chain of several): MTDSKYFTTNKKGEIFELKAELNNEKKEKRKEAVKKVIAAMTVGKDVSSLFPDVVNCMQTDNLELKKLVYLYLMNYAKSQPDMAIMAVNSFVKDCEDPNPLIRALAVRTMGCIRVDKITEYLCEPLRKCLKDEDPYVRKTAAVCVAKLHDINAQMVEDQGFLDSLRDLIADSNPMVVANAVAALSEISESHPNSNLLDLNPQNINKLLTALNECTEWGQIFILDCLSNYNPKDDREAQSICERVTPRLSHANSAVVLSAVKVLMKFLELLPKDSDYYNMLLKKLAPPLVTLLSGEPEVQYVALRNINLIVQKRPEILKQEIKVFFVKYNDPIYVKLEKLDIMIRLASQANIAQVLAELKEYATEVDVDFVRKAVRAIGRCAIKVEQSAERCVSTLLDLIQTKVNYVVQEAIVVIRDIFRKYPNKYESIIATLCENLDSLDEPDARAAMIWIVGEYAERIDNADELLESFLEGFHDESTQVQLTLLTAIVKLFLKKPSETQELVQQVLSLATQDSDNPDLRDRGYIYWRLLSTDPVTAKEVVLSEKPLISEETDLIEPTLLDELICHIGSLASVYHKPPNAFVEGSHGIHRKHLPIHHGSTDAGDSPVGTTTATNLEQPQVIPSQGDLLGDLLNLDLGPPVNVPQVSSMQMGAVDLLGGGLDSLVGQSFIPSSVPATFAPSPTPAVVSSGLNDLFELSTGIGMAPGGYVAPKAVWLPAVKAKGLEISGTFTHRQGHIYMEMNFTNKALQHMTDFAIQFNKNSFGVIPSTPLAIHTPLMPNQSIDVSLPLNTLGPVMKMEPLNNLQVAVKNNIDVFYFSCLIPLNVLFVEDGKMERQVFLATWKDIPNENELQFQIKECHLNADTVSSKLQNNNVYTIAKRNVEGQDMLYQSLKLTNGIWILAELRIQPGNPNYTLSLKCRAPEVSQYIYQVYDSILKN
Sequence of Lethal factor (Bacillus anthracis) (P15917 whole entry, looked up): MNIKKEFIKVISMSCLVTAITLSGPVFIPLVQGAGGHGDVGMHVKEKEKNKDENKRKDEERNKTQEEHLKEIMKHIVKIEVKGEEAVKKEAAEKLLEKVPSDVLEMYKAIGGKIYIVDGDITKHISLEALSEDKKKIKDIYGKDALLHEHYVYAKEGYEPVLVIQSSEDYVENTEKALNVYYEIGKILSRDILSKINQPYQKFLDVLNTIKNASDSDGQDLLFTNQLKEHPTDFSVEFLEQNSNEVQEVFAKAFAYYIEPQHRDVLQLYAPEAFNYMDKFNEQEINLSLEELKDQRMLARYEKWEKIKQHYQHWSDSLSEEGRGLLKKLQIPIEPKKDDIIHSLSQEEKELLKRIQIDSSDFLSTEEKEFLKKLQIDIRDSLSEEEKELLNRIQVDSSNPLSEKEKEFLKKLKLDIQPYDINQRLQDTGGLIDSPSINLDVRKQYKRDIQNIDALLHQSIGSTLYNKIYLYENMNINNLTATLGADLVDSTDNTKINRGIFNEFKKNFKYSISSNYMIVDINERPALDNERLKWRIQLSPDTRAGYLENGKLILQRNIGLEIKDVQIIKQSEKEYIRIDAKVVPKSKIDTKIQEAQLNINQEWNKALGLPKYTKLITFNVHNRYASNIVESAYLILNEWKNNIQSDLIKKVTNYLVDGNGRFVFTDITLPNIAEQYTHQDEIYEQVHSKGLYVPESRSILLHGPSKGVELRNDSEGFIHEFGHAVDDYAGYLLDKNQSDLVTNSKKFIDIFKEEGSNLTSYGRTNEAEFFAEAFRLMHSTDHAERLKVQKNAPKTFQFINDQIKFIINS
Sequence of ATP-binding cassette sub-family B member 6 (Homo sapiens) (Q9NP58 whole entry, looked up): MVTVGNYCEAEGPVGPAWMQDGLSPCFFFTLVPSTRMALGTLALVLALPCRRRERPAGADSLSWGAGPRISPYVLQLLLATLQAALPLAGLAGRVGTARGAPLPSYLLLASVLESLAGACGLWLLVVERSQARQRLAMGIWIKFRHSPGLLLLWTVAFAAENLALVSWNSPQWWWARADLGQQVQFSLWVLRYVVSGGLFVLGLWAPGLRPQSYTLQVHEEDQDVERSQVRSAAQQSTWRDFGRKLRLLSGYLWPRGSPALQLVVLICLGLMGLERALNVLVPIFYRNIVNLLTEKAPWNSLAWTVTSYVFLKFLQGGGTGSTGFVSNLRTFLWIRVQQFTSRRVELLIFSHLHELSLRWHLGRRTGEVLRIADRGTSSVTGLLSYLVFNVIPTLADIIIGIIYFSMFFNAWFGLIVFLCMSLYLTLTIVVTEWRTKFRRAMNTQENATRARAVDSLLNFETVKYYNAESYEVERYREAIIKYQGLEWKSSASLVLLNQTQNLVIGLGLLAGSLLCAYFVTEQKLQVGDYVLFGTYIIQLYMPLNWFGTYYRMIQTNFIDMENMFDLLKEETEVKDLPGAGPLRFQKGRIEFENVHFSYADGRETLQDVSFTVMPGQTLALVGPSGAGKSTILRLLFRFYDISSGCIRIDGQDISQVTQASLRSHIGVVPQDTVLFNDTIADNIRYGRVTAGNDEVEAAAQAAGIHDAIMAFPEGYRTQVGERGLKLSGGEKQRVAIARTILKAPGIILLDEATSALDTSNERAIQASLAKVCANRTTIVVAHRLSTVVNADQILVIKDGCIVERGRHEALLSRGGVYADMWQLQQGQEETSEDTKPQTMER
Sequence of Beta-adrenergic receptor kinase 1 (Homo sapiens) (P25098 whole entry, looked up): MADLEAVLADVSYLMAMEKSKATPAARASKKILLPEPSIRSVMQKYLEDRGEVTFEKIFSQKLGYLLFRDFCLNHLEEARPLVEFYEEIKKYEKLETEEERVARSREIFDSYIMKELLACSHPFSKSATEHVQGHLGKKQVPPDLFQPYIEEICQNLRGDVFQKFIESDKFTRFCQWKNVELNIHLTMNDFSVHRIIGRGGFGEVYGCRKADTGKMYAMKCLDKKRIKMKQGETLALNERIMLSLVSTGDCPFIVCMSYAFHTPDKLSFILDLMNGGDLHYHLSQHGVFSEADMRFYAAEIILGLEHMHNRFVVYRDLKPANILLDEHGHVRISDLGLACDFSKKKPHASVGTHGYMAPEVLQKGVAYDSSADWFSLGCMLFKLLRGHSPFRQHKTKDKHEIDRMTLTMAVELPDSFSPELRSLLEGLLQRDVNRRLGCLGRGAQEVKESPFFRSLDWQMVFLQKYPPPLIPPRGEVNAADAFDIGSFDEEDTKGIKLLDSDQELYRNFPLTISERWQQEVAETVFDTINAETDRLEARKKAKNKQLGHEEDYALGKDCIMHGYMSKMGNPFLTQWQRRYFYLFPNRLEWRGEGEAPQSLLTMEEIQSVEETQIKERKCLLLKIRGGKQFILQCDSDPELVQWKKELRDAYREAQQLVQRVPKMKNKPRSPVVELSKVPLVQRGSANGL
Sequence of Botulinum neurotoxin type A (Clostridium botulinum) (P0DPI0 whole entry, looked up): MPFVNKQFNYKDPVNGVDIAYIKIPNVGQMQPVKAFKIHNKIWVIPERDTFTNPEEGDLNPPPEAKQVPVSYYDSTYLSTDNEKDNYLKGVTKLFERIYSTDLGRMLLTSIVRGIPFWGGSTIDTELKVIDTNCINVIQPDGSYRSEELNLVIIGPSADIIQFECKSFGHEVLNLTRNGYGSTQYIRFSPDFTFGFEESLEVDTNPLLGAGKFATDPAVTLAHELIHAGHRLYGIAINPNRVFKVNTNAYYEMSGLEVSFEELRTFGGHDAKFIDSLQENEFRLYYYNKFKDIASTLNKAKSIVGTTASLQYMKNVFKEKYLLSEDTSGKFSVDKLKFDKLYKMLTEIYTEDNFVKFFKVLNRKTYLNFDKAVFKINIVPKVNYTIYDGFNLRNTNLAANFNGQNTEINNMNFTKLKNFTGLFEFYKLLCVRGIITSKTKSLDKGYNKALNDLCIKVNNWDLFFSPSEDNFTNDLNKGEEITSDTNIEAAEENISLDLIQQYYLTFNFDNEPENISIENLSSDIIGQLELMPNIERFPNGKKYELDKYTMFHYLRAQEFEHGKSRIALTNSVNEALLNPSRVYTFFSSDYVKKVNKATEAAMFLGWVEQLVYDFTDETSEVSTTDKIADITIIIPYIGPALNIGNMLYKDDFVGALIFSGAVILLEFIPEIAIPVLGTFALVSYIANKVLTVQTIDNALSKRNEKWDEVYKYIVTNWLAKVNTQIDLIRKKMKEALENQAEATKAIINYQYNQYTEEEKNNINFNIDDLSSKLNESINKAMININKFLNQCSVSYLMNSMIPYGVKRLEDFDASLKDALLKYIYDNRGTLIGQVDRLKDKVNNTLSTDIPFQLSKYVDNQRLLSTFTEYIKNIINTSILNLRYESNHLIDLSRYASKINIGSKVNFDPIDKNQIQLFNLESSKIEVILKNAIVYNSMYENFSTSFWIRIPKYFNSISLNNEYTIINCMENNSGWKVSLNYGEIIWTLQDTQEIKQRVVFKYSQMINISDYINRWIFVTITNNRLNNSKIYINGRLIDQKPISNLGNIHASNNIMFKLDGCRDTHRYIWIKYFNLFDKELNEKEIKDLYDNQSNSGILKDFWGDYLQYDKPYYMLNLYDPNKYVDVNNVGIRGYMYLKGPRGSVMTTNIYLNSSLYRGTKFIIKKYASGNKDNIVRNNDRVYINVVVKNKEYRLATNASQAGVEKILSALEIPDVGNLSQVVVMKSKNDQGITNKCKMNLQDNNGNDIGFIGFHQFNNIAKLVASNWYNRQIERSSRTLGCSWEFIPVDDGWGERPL

`C[C@H]1CCC/C=C/C2C[C@H](O)CC2[C@H](O)/C=C/C(=O)O1` (some centres undefined): the percent of DMSO control GFP in assay [1] is 106% (inactive). For the same compound, the results for the GFP response vs DMSO in assay [2] and in assay [4] were 111% (inactive) and 100% (inactive), respectively. The percent response of DMSO control in [3] was 99.7% (inactive). In assay [5], this compound returned a double positive events of 62.5%. Further, the vesicle binding response in assay [5] was 166% (inactive). Also, the inhibition in [6] is 0.25% (inactive); in assay [11], 4% (inactive); in assay [12] it was -0.8% (inactive); in [13], 2.7% (inactive); in assay [15] it was 17% (inactive). Further, the superoxide response (% of plate) in assay [7] was 92.8% (inactive). Further, the aptamer binding inhibition in [8] is 1% (inactive). Also, the response in assay [9] is -4.42% (inactive). For the same compound, the binding (% of control) in [10] was 85.8% (inactive). Further, the efflux inhibition (fraction of control) in [14] was 0.31 (inactive). Moreover, the differentiation response in assay [16] was 32% (inactive).

On to `COC1=CC(=O)OC(/C=C/c2ccccc2)C1` (centres undefined), for which the percent of DMSO control GFP in assay [1] is 102% (inactive). In addition, the results for the GFP response vs DMSO in [2] and in assay [4] were 105% (inactive) and 104% (inactive), respectively. In addition, in assay [3], the percent response of DMSO control is 105% (inactive). The compound further yielded a double positive events in assay [5] of 56.3%. Moreover, the vesicle binding response in [5] was 194% (inactive). The inhibition is 13.8% (inactive) in assay [6]; 47% (inactive) in [17]; 3.9% (inactive) in [11]; 1.1% (inactive) in assay [12]; 5.6% (inactive) in assay [13]; 4% (inactive) in assay [15]. Besides, the superoxide response (% of plate) in assay [7] was 101% (inactive). In addition, the aptamer binding inhibition in assay [8] is -1% (inactive). The response in assay [9] is -10.4% (inactive). For the same compound, in [10], the binding (% of control) was 106% (inactive). Moreover, the efflux inhibition (fraction of control) in assay [14] is 0.06 (inactive). Also, the differentiation response in [16] is 22.4% (inactive).

On to `CC[C@@H](CO)NC(=O)[C@@H]1C=C2c3cccc4c3c(cn4C)C[C@H]2N(C)C1`, for which the percent of DMSO control GFP in assay [1] is 103% (inactive). Moreover, the GFP response vs DMSO is 103% (inactive) in [2] and 90.3% (inactive) in assay [4]. Also, in assay [3], the percent response of DMSO control was 99.8% (inactive). Moreover, the double positive events in [5] was found to be 59.1%. In [5], the vesicle binding response was 158% (inactive). For the same compound, the inhibition in [6] was 8.15% (inactive); in assay [17] it was 0.36% (inactive); in [13], -6.6% (inactive); in [15], 7% (inactive). Further, the superoxide response (% of plate) in [7] is 108% (inactive). Moreover, the aptamer binding inhibition in assay [8] was 2% (inactive). In addition, the response in [9] is -0.46% (inactive). Further, in [10], the binding (% of control) is 104% (inactive). In assay [14], the efflux inhibition (fraction of control) is 0.56 (active). For the same compound, the differentiation response in assay [16] is 1.41% (inactive).

`O=C1CC[C@@]2(O)[C@H]3Cc4ccc(O)c5c4[C@@]2(CCN3CC2CC2)[C@H]1O5`: the percent of DMSO control GFP in assay [1] is 98.3% (inactive). Moreover, the figures for the GFP response vs DMSO in assay [2] and in assay [4] were 126% (inactive) and 84.7% (inactive), respectively. Also, the percent response of DMSO control in [3] is 96.6% (inactive). Further, the double positive events in assay [5] came out at 63.4%. The vesicle binding response in assay [5] is 207% (inactive). In addition, the inhibition in assay [6] was 1.61% (inactive); in assay [17] it was -0.81% (inactive); in assay [15], 14% (inactive). The superoxide response (% of plate) in assay [7] was 95.9% (inactive). In assay [8], the aptamer binding inhibition is 2% (inactive). The response in assay [9] is 1.19% (inactive). Further, in [10], the binding (% of control) was 107% (inactive). Also, in [14], the efflux inhibition (fraction of control) is -0.02 (inactive). In assay [16], the differentiation response is -3.28% (inactive).

For the compound `CN(C)[C@@H]1C(=O)C(C(N)=O)=C(O)[C@@]2(O)C(=O)C3=C(O)c4c(O)cccc4[C@@](C)(O)[C@H]3[C@H](O)[C@@H]12`, the percent of DMSO control GFP in [1] is 102% (inactive). Besides, the GFP response vs DMSO was 98.9% (inactive) in assay [2] and 97.4% (inactive) in assay [4]. The percent response of DMSO control in assay [3] is 105% (inactive). For the same compound, the double positive events in assay [5] came to 56.9%. Also, in assay [5], the vesicle binding response is 155% (inactive). The inhibition is 6.29% (inactive) in [6]; 34.2% (inactive) in assay [17]; -9.4% (inactive) in [11]; -5.3% (inactive) in [12]; -12.6% (inactive) in [13]; 3% (inactive) in [15]. In addition, in assay [7], the superoxide response (% of plate) is 99.8% (inactive). Moreover, in assay [8], the aptamer binding inhibition is 26% (inactive). Moreover, the response in [9] was 4.02% (inactive). In addition, the binding (% of control) in assay [10] was 87.9% (inactive). The efflux inhibition (fraction of control) in assay [14] was -0.31 (inactive). In assay [16], the differentiation response was -18% (inactive).

The values are drawn from PubChem BioAssay.
